AmpC inh no detg: inhibitors of E. coli AmpC beta-lactamase without detergent; P00811; AmpC nitrocefin hydrolysis, absorbance 480 nm, 0.0001% Triton; Potency, µM (highest dose often 57.1 µM), without a hit: at the highest dose activity change, negative = inhibition, most hits filed as inhibitors; 330,000 tested, 0.52% active; AID 485341;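 further: potency means the concentration at half of the fitted maximal effect; plate controls were no compound for no effect and no enzyme for full effect; nearly all actives have a fitted effect of over 20% in size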
Target sequence (P00811 whole entry, looked up): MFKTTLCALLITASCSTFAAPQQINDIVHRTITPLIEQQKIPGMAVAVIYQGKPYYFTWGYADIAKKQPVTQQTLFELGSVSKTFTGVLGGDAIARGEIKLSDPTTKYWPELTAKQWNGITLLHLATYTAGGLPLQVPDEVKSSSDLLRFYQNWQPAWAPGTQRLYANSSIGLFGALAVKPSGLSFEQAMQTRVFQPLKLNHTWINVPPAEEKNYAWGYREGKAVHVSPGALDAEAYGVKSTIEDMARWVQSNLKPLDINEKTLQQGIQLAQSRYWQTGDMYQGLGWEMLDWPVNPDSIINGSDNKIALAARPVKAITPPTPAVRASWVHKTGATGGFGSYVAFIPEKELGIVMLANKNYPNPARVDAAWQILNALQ
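AmpC (5.3 nM in the dispensed reagent) in 20 mM phosphate pH 7.0 with 0.01% (detergent screen) or 0.0001% Triton X-100 was preincubated with compounds for 15 min at room temperature. Nitrocefin was then added from an 800 uM solution, and hydrolysis was followed at 480 nm.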
SARS PLP yeast: blocks SARS-CoV papain-like protease in a yeast assay | 330,000 tested, 0.19% active | Potency, µM (top dose mostly 32.9 µM), inactives show at the highest dose activity, positive = growth rescue, most hits filed as activators | S. cerevisiae expressing SARS-CoV PLpro, growth rescue | AID 485353; calls by dose curve; further: potency means the concentration at half of the fitted maximal effect; 0% is about no effect; nearly all actives have a fitted effect of over 55% in size
AMA1-RON2 inh: AMA1-RON2 (P. falciparum) interaction inhibition; AlphaScreen AMA1-biotinylated RON2 peptide binding; Potency, µM (doses to about 58.2 µM), for the others: at the highest dose activity change, negative = inhibition, most hits filed as inhibitors; 360,000 tested, 0.2% active;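 further: potency means the concentration at half of the fitted maximal effect; 0% = vehicle wells and -100% = peptide control; nearly all actives have a fitted effect of over 45% in size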
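AMA1 (3D7) with his tag at 25 nM final met compounds first, then biotinylated RON2 peptide at 25 nM; detection used donor plus acceptor beads, 10 µg/mL apiece, read by AlphaScreen after 30 min at room temperature.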
Shiga toxin inh: blocks Shiga toxin action in Vero cells | AID 2315 | inhibition, % at 38.7 µM | Vero cells, Shiga toxin protein synthesis inhibition reporter | 290,000 tested, 9.2% active; in the data active means inhibition mostly above about 28%, no sharp cut-off; inactive means mostly below about 43%; further: 0% is about no effect
Cycloheximide cs: affects cycloheximide protein synthesis inhibition readout, counter-screen | 300,000 tested, 12% active | max response, % | cell reporter, cycloheximide protein synthesis inhibition counterscreen | AID 2314; in the data active means max response mostly above about 13%, no sharp cut-off; inactive means mostly below about 14%; further: read at 38.3 µM for the half of the compounds with a filed dose; 0% is about no effect
AmpC detergent: blocks E. coli AmpC beta-lactamase in detergent assay; P00811; Potency, µM (titrated, usually from 114 µM), without a hit: at the top dose activity change, negative = inhibition, actives largely listed as inhibitors; 370,000 tested, 0.041% active; AmpC hydrolysis of nitrocefin, absorbance 480 nm, 0.01% Triton;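 further: potency means the concentration at half of the fitted maximal effect; 0% = no-compound wells and -100% = no-enzyme wells; nearly all actives have a fitted effect of over 25% in size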
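AmpC (5.3 nM in the dispensed reagent) in 20 mM phosphate pH 7.0 with 0.01% (detergent screen) or 0.0001% Triton X-100 was preincubated with compounds for 15 min at room temperature. Nitrocefin was then added from an 800 uM solution, and hydrolysis was followed at 480 nm.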
* marks the source's active call; other numbers are inactive results; ? = inconclusive; . = no result shown; + = active, no number; ! = repeats disagree. Many of the other results were omitted from the sample, so hits are more common in it than they were. Unless noted, the call rests on the fitted dose curve; in most records, active means well fitted curve in the direction sought with a large enough effect; inconclusive means small, poorly fitted or top-dose-only effect, or another doubt; inactive means no such curve, though single readings can be large; an effect the other way counts as inactive or inconclusive.

SMILES	AmpC inh no detg	SARS PLP yeast	AMA1-RON2 inh	Shiga toxin inh	Cycloheximide cs	AmpC detergent
CCOc1cc(/C=C2\N=C3CCCCCN3C2=O)ccc1O	-25.2%	-4.1%	1.1%	97.2*	35.9*	8.3%
Cc1ccc(OCC(=O)N(Cc2ccccc2)C(C)(C)C)c([N+](=O)[O-])n1	-0.4%	6.0%	-19.2%	-8.3	-3.0	-9.3%
O=C(CSc1nc2cc(Cl)ccc2o1)c1cccs1	-32.6%	16.6%	22.8%	43.4	23.2*	-19.0%
CCc1ccc(S(=O)(=O)c2nnn3c2nc(N2CCN(c4ccccc4)CC2)c2cc(Cl)ccc23)cc1	.	.	.	.	.	16.7%
O=C(COC(=O)C1=Cc2ccccc2OC1)NCc1ccccc1	30.2%	2.5%	3.0%	.	.	-14.1%
N/C(=N\OC(=O)c1ccco1)c1ccccc1	-7.0%	-20.3%	8.1%	+	32.4*	-22.4%
COC(=O)c1cc(NS(=O)(=O)c2ccc3c(c2)OCCO3)ccc1Cl	.	.	.	.	.	24.8%
COc1ccc(S(=O)(=O)N/N=C\c2ccc3c(c2)OCO3)cc1	-19.1%	3.3%	-8.7%	17.9	-1.3	2.4%
Cc1ccc(NC(=O)c2cc(-c3ccc4c(c3)OCO4)on2)cc1	-11.9%	-3.7%	3.9%	23.2	7.8	-1.7%
COC(=O)c1ccc(CSc2nc3ccccc3[nH]2)o1	-17.3%	-8.8%	-23.8%	10.0	10.6*	2.0%
CCN(CCNC(=O)C1CCN(Cc2nc(-c3ccc(Cl)cc3)oc2C)CC1)c1ccccc1	160.1%	-2.8%	?	-4.9	1.5	1.3%
Fc1ccc(C2=NN(c3ccccc3)C(c3ccco3)C2)cc1 (centres undefined)	-15.6%	-2.1%	144.7%	25.0	11.8	9.5%
O=C(CSc1nnnn1-c1ccc(C(=O)O)cc1)NC1CCCCC1	-18.8%	1.2%	-3.3%	-5.0	0.6	-3.1%
O=C(Nc1ccncc1)Nc1ccccn1	-2.6%	1.6%	11.0%	60.2	-3.5	-10.8%
Cc1c(NC(=O)C(CC(=O)O)NCc2ccco2)c(=O)n(-c2ccccc2)n1C (centres undefined)	-19.6%	?	0.0%	-5.8	-1.2	-6.8%
COc1ccc(NC(=O)CS(=O)CC(=O)Nc2ccc(OC)c(OC)c2)cc1 (centres undefined)	-12.0%	0.2%	2.5%	3.4	0.8	?
COc1cccc(C(=O)Nc2ccc(-c3nc4ccccc4o3)c(O)c2)c1	3.98µM*	-3.5%	32.8%	53.2*	13.8	-1.1%
Nc1ccc(C(=O)N/N=C/c2ccc(N3CCOCC3)s2)cc1	-20.2%	2.8%	94.3%	.	.	.
NC(=O)c1ccccc1NS(=O)(=O)c1cccs1	-14.5%	-0.3%	-4.2%	12.2	-2.3	-12.7%
Nc1nc2ccccc2n1/N=C/c1ccc(Br)cc1	-22.5%	-13.5%	-3.3%	92.9*	42.6*	-3.0%
O=C(CSc1nnc(-c2ccccc2)o1)NC1CC1	-8.2%	-5.4%	-3.3%	.	.	-2.4%
Cc1ccc(-c2cc(-c3ccccc3Cl)[nH]n2)c(O)c1	-34.2%	-10.2%	57.1%	128.1*	50.7*	?
O=C1NN(c2ccccc2)C(=O)/C1=C\c1cccc(OC(=O)c2cccs2)c1	-21.4%	5.1%	-1.2%	-31.5	-1.6	?
COc1cccc(/C=N/NC(=S)Nc2cccc(S(=O)(=O)N(C)C)c2)c1	-37.3%	-0.7%	68.7%	23.6	11.1	-0.5%
O=C(NC(=S)Nc1ccccc1[N+](=O)[O-])c1ccccc1	-33.4%	-2.4%	19.0%	96.1*	45.2*	12.1%
Cc1cc(Br)c(S(=O)(=O)NCc2ccncc2)cc1C	-5.0%	?	-0.2%	-5.7	-3.2	-1.2%
O=C(NC1CCCCCC1)c1cccc(N2CCCC2=O)c1	1.9%	0.1%	-6.0%	33.1*	45.8*	4.0%
CCCc1ccc2oc(C(=O)N3CCNC(=O)C3CC(=O)OC)c(C)c2c1 (centres undefined)	130.3%	-6.9%	-2.8%	-10.4	19.3*	-3.4%
Cc1nnc(SCC(=O)Nc2cccc(S(=O)(=O)N(C)c3ccccc3)c2)s1	-7.2%	-4.0%	9.3%	-67.3	38.4*	2.0%
N#C/C(=C/c1cccnc1)c1ccccc1	-8.9%	-1.1%	2.1%	.	11.5	-8.7%

Compound activity: PubChem, National Center for Advancing Translational Sciences (NCATS)
